Where a name gives a salt, the structure may show the parent alone. ± gives the uncertainty stated by the source.

The test system of the assay is NCC-PMP1-C1. Briefly: cell viability relative to DMSO control; higher = less growth inhibition. The settings on record: 10 µM; 72 h. The protocol:
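NCC-PMP1-C1 pseudomyxoma peritonei cells were seeded in 384-well plates coated with Matrigel and MEF (1e4 cells). Viability was read after 72 h by CCK-8 and expressed as % of the DMSO control, mean ± SD of duplicates.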
As to `CC(C)c1nc(CN(C)C(=O)N[C@@H](CCN2CCOCC2)C(=O)N[C@H](CC[C@H](Cc2ccccc2)NC(=O)OCc2cncs2)Cc2ccccc2)cs1` [Cobicistat (GS-9350)], the cell viability came to 83.8 ± 3.1%.
Turning to `CC(C)C(=O)Nc1ccc([N+](=O)[O-])c(C(F)(F)F)c1` [Flutamide], the cell viability was 74 ± 38%.
Next, `N#Cc1ccc(C(c2ccc(C#N)cc2)n2cncn2)cc1` [Letrozole]: 129 ± 29%; `S=C(NCc1ccc2c(c1)OCO2)N1CCN(c2ncnc3c2oc2ccccc23)CC1` [Amuvatinib (MP-470)]: 176.1 ± 0.89%; `C[C@H](NC(=O)Cc1cc(F)cc(F)c1)C(=O)N[C@H](C(=O)OC(C)(C)C)c1ccccc1`: 96.2 ± 2.6%.
As for `COc1cccc2c1C(=O)c1c(O)c3c(c(O)c1C2=O)C[C@@](O)(C(C)=O)C[C@@H]3O[C@H]1C[C@H](N)[C@H](O)[C@H](C)O1` [Daunorubicin HCl], the cell viability was -1.33 ± 0.2%.
As to `O=NN(CCCl)C(=O)NC1CCCCC1` [Lomustine], the cell viability was 105 ± 11%.
Next, `CC[C@@H]1/C=C(\C)C[C@H](C)C[C@H](OC)[C@H]2O[C@@](O)(C(=O)C(=O)N3CCCC[C@H]3C(=O)O[C@H](/C(C)=C/[C@@H]3CC[C@H](Cl)[C@H](OC)C3)[C@H](C)[C@@H](O)CC1=O)[C@H](C)C[C@@H]2OC` [Pimecrolimus]: 78.1 ± 5.1%; `CCOc1cc(C(C)(C)C)ccc1C1=N[C@@](C)(c2ccc(Cl)cc2)[C@@](C)(c2ccc(Cl)cc2)N1C(=O)N1CCN(CCCS(C)(=O)=O)CC1`: 52.5 ± 3.1%.
Next, `O=C(O)CCCN1CCC(O[C@@H](c2ccc(Cl)cc2)c2ccccn2)CC1` [Bepotastine Besilate]: 2.73 ± 16%.
Consider `CC(=O)O[C@H]1C(=O)[C@@]2(C)[C@H]([C@H](OC(=O)c3ccccc3)[C@]3(O)C[C@H](OC(=O)[C@H](O)[C@@H](NC(=O)c4ccccc4)c4ccccc4)C(C)=C1C3(C)C)[C@]1(OC(C)=O)CO[C@@H]1C[C@@H]2O` [Paclitaxel], for which the cell viability worked out at 81.6 ± 12%.
Take `CCS(=O)(=O)N1CCN(c2ccc(Nc3ncc(C(N)=O)c(NC4CC4)n3)cc2)CC1`: the cell viability is 71.8 ± 3.5%.
The result for `O=C(c1cc(Cc2n[nH]c(=O)c3ccccc23)ccc1F)N1CCN(C(=O)C2CC2)CC1` reads 92.3 ± 8.4%; that for `CCCCNc1ncc(-c2ccc(CN3CCOCC3)cn2)c(NC2CCC(O)CC2)n1` (stereo not given), 43.4 ± 2%; that for `C=CC[C@@H]1/C=C(\C)C[C@H](C)C[C@H](OC)[C@H]2O[C@@](O)(C(=O)C(=O)N3CCCC[C@H]3C(=O)O[C@H](/C(C)=C/[C@@H]3CC[C@@H](O)[C@H](OC)C3)[C@H](C)[C@@H](O)CC1=O)[C@H](C)C[C@@H]2OC` [Tacrolimus (FK506)], 2.67 ± 1%.
The result for `CC[C@@]1(O)C(=O)OCc2c1cc1n(c2=O)Cc2cc3c(CN(C)C)c(O)ccc3nc2-1` [Topotecan HCl] reads 55.8 ± 2.9%; that for `N#CC1(c2ccc(NC(=O)c3cccnc3NCc3ccncc3)cc2)CCCC1` [Apatinib], 77.6 ± 9.1%.
On to `C=CC(=O)Nc1cc2c(Nc3ccc(F)c(Cl)c3)ncnc2cc1OCCCN1CCOCC1` [Canertinib(CI-1033)], for which the cell viability worked out at 92.8 ± 7.2%.
Next, `CNC(=O)c1cc(Oc2ccc(NC(=O)Nc3ccc(Cl)c(C(F)(F)F)c3)c(F)c2)ccn1` [Regorafenib (BAY 73-4506)]: 147 ± 11%; `Nc1nnc(-c2cccc(Cl)c2Cl)c(N)n1` [Lamotrigine]: 102.9 ± 0.8%; `Clc1ccc(Nc2nnc(Cc3ccncc3)c3ccccc23)cc1` [Vatalanib (PTK787) 2HCl]: 84.5 ± 1.8%.
`Nc1ccn([C@@H]2O[C@H](CO)[C@@H](O)C2(F)F)c(=O)n1` [Gemcitabine HCl]: the cell viability worked out at 67.5 ± 15%.
Next, `Nc1cc(C(Cl)=C(Cl)Cl)c(S(N)(=O)=O)cc1S(N)(=O)=O` [Clorsulon]: 117 ± 9.7%.
For the molecule `CNC[C@H](O)c1ccc(O)c(O)c1` [Epinephrine Bitartrate], the cell viability was determined as 127 ± 6.3%.
Next, `C=CC(=O)Nc1cc(Nc2nccc(-c3cn(C)c4ccccc34)n2)c(OC)cc1N(C)CCN(C)C` [Osimertinib (AZD9291)]: 4.44 ± 0.89%; `CC(=O)O[C@@]12CO[C@@H]1C[C@H](O)[C@@]1(C)C(=O)[C@H](O)C3=C(C)[C@@H](OC(=O)[C@H](O)[C@@H](NC(=O)OC(C)(C)C)c4ccccc4)C[C@@](O)([C@@H](OC(=O)c4ccccc4)[C@H]21)C3(C)C` [Docetaxel]: 72.1 ± 2.1%.
Regarding `Cc1ccc(Nc2nccc(N(C)c3ccc4c(C)n(C)nc4c3)n2)cc1S(N)(=O)=O`, the cell viability is 72.5 ± 0.73%.
Next, `C=CC(=O)Nc1cccc(Nc2nc(Nc3ccc(N4CCN(C(C)=O)CC4)cc3OC)ncc2C(F)(F)F)c1` [Rociletinib (CO-1686, AVL-301)]: 57.8 ± 3.1%.
The result for `CCC(C)n1ncn(-c2ccc(N3CCN(c4ccc(OCC5COC(Cn6cncn6)(c6ccc(Cl)cc6Cl)O5)cc4)CC3)cc2)c1=O` (stereo not given) [Itraconazole] reads 81.9 ± 2.1%; that for `N=C(N)NC(=N)N1CCOCC1` [Moroxydine HCl], 104 ± 11%.
Next, `C[C@]12CC[C@@H]3c4ccc(O)cc4C[C@@H](CCCCCCCCC[S+]([O-])CCCC(F)(F)C(F)(F)F)[C@H]3[C@@H]1CC[C@@H]2O` (stereo not given in full) [Fulvestrant]: -7.846 ± 0.067%; `COc1cc([C@@H]2c3cc4c(cc3[C@@H](O[C@@H]3O[C@@H]5CO[C@@H](C)O[C@H]5[C@H](O)[C@H]3O)[C@H]3COC(=O)[C@H]23)OCO4)cc(OC)c1O` [Etoposide]: 61.1 ± 1.9%; `FC(F)(F)c1ccc(CNc2ccc(Cc3c[nH]c4ncc(Cl)cc34)cn2)cn1` [Pexidartinib (PLX3397)]: 63.2 ± 6%.
With `NC(=O)NO` [Hydroxyurea], the cell viability was 136 ± 8.1%.
Next, `Cc1ccc(-n2[nH]c(C)c(N=Nc3cccc(-c4cccc(C(=O)O)c4)c3O)c2=O)cc1C` [Eltrombopag Olamine]: 113 ± 3.3%; `C#Cc1cccc(Nc2ncnc3cc(OCCOC)c(OCCOC)cc23)c1` [Erlotinib HCl (OSI-744)]: 74.6 ± 2.7%.
For the molecule `CCCCCOC(=O)Nc1nc(=O)n([C@@H]2O[C@H](C)[C@@H](O)[C@H]2O)cc1F` [Capecitabine], the cell viability was 98.9 ± 16%.
In the case of `CCCCCCNC(=O)n1cc(F)c(=O)[nH]c1=O` [Carmofur], the cell viability was 96.6 ± 12%.
The result for `Cc1ccc(NC(=O)c2ccc(CN3CC[C@H](N(C)C)C3)c(C(F)(F)F)c2)cc1Nc1nccc(-c2cncnc2)n1` [Bafetinib (INNO-406)] reads 72.1 ± 3.7%; that for `COc1c2ccoc2cc2oc(=O)ccc12` [Bergapten], 87.3 ± 5%.

These data come from the supplement of paper PMC8877412.
